Unmarked numbers belong to inactive results. Inconclusive results are not listed. Entries that show only a call come without a potency. The source made the active and inactive calls. Unless noted, calls come from the whole dose curve; as a rule, active = well fitted curve in the direction sought with a large enough effect in the repeat runs; inconclusive = weak or mixed curves; inactive = no such curve, though single readings can be large; an effect the other way counts as inactive or inconclusive.
Experiments:
[1] = qHTS assay to identify small molecule antagonists of the estrogen related receptor (ERR) signaling pathway from Tox21 library - cell viability counter screen (AID 1224834); note: nearly all actives have a fitted effect of over 30% in size
Procedure, shortened: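 After 17.5 h of compound exposure at 37 C, ERR cells are incubated with CellTiter-Fluor for 30 min and fluorescence intensity serves as the viability measure.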

[2] = molecular target: Luciferin 4-monooxygenase (Photinus pyralis) (UniProt P08659); assay: qHTS assay to identify small molecule inhibitors of firefly luciferase (AID 1224835); note: nearly all actives have a fitted effect of over 25% in size; note: potency is the fitted concentration of half-maximal effect
Procedure, shortened: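 Biochemical qHTS: compounds run as interplate titrations against purified firefly enzyme, with D-luciferin and ATP each at its KM concentration. Light output recorded by CCD imaging.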

[3] = qHTS assay to identify small molecule agonists of the constitutive androstane receptor (CAR) signaling pathway - cell viability counter screen (AID 1224836); note: nearly all actives have a fitted effect of over 45% in size
Procedure, shortened: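 HepG2 cells stably carrying hCAR and a CYP2B6-2.2kb reporter were plated 4 h, then given compounds at 15 concentrations plus PK11195 (final 0.75 uM). After 23 h at 37 C, viability was read by CellTiter-Fluor fluorescence.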

[4] = qHTS assay to identify small molecule antagonists of the constitutive androstane receptor (CAR) signaling pathway - cell viability counter screen (AID 1224837); note: nearly all actives have a fitted effect of over 45% in size
Procedure, shortened: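 Counter screen run in HepG2-CYP2B6-hCAR cells: 4 hr settle, compound titration (15 concentrations) with 50 nM CITCO, 23 hr at 37 C/5% CO2, CellTiter-Fluor fluorescence.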

[5] = molecular target: Nuclear receptor subfamily 1 group I member 3 (Homo sapiens) (UniProt Q14994); assay: qHTS assay to identify small molecule antagonists of the constitutive androstane receptor (CAR) signaling pathway (AID 1224838); note: nearly all actives have a fitted effect of over 40% in size
Procedure, shortened: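 Cell line: HepG2 double-stable for hCAR and CYP2B6-2.2kb reporter. Agonist: CITCO, 50 nM final. Compounds: 15 concentrations, 24 h, 37 C. Detection: ONE-Glo luminescence.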

[6] = molecular target: Nuclear receptor subfamily 1 group I member 3 (Homo sapiens) (UniProt Q14994); assay: qHTS assay to identify small molecule agonists of the constitutive androstane receptor (CAR) signaling pathway (AID 1224839); note: nearly all actives have a fitted effect of over 15% in size; note: potency is the fitted concentration of half-maximal effect;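 for activation: HepG2 cells stably carrying human CAR and a CYP2B6 luciferase reporter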
Procedure, shortened: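 HepG2 cells stably expressing hCAR and a CYP2B6-2.2kb luciferase reporter were treated with compounds at 15 concentrations plus 0.75 uM PK11195 (final) for 24 h at 37 C; luminescence was read after ONE-Glo addition.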

[7] = qHTS assay to identify small molecule antagonists of the estrogen related receptor signaling pathway with the pleiotropic PPARgamma coactivator (PGC) from Tox21 10K library - cell viability counter screen (AID 1224840; active = well fitted cell-killing curve with a large enough effect in the repeat runs, not every such curve was filed as active; note: nearly all actives have a fitted effect of over 40% in size)
Procedure, shortened: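 Following seeding of 2,000 PGC/ERR cells/well and 6 hours' incubation, test compounds were delivered in DMSO. The plates then sat 17.5 hours at 37 C before a fluorogenic live-cell protease reagent (CellTiter-Fluor) was read after 30 min.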

[8] = qHTS assay to identify small molecule antagonists of the estrogen related receptor signaling pathway with the pleiotropic PPARgamma coactivator (PGC) from Tox21 10K library (AID 1224841; call rule not given here; note: actives are mostly falling curves and most rising ones were filed inactive; nearly all actives have a fitted effect of over 50% in size)
Procedure, shortened: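 qHTS antagonist format: PGC/ERR cells, 2k/well, compound in DMSO by pin transfer after 6 h attachment, 18 h treatment at 37 C, One-Glo luminescence read at 30 min.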

[9] = molecular target: Thyrotropin receptor (Homo sapiens) (UniProt P16473); assay: qHTS assay to identify small molecule agonists of the thyroid stimulating hormone receptor (TSHR) signaling pathway (AID 1224843; calls by dose curve; note: nearly all actives have a fitted effect of over 45% in size)
Procedure, shortened: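 TSHR-HEK293 cells in agonist mode, 30 min room-temperature step, then cAMP measured by competitive HTRF (cAMP-d2 with anti-cAMP cryptate) after 1 h at room temperature. Tested at 15 concentrations in triplicate.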

[10] = qHTS assay to identify small molecule agonists of the hypoxia (HIF-1) signaling pathway - cell viability counter screen (AID 1224844; calls by dose curve; note: nearly all actives have a fitted effect of over 50% in size)
Procedure, shortened: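 Cells (HRE-bla ME-180, 2,000 per well) sat 5 hrs at 37C, got compound for 17 hrs, were read for CCF4-AM FRET, and were finally lysed with CellTiter-Glo for a 30 min room-temperature luminescence read.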

[11] = qHTS assay to identify small molecule agonists of H2AX (AID 1224845; active = well fitted activation curve with a large enough effect in the signal ratio in the repeat runs, not every such curve was filed as active; the % refers to the signal ratio)
Procedure, shortened: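 Wild-type CHO-K1 cells, plated overnight, exposed 3hr at 37C to 15 concentrations (0.76% DMSO final). Lysed, then HTRF anti-pH2AX (S139) cryptate and anti-H2AX-d2 antibodies, 24 hr room temperature; 665/620 nm emission read.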

[12] = qHTS assay to identify small molecule agonists of the hypoxia (HIF-1) signaling pathway (AID 1224846; active = well fitted activation curve with a large enough effect in the signal ratio in the repeat runs, not every such curve was filed as active; the % refers to the signal ratio)
Procedure, shortened: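 A low-serum medium (0.5% dialyzed FBS) holding 2,000 HRE-bla ME-180 cells per well is preincubated for 5 hrs, dosed with compounds by pintool, and kept a further 17 hrs at 37C, 5% CO2 before CCF4-AM FRET detection of beta-lactamase.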

[13] = qHTS assay to identify small molecule agonists of H2AX - cell viability counter screen (AID 1224847; calls by dose curve; note: top concentration of the series differs between compounds; nearly all actives have a fitted effect of over 30% in size)
Procedure, shortened: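 Wild-type CHO-K1 cells (10% FBS medium) were plated overnight at 37C, exposed to compounds at 15 concentrations for 3 hr at 37C (0.76% DMSO final), and viability was read as CellTiter-Glo luminescence after 30 min at room temperature.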

[14] = qHTS assay to identify small molecule antagonists of the estrogen related receptor (ERR) signaling pathway from Tox21 library (AID 1224848); note: nearly all actives have a fitted effect of over 50% in size
Procedure, shortened: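 ERR reporter cell line (from NTP) seeded 2,000 cells/well, rested 6 h at 37 C/5% CO2, then pin-dosed with compounds in DMSO. After 18 h at 37 C, ONE-Glo added; luminescence read after 30 min at room temperature.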

[15] = qHTS assay to identify small molecule agonists of the estrogen related receptor (ERR) signaling pathway from Tox21 library (AID 1224849; calls by dose curve; note: nearly all actives have a fitted effect of over 15% in size); conditions: ERR reporter cell line, ONE-Glo luciferase, 18 h; at 92.4 µM (top of the series) unless noted
Procedure, shortened: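 Screening used an NTP-provided ERR luciferase cell line. Compounds in DMSO were added 6 h after seeding and left 18 h at 37 C before a 30 min ONE-Glo step and luminescence reading.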

[16] = qHTS RealTime-Glo MT Cell Viability Assay in HepG2 cells - 24 hour (AID 1224867); note: nearly all actives have a fitted effect of over 50% in size
Procedure, shortened: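 Cell number in HepG2 cultures estimated from NanoLuc luminescence generated by metabolic reduction of a prosubstrate by living cells. The homogeneous, nonlytic format allowed repeated reads at 0, 8, 16, 24, 32 and 40 h of compound exposure.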

[17] = A CellTox Green Cytotoxicity Assay to monitor cytotoxicity in HEK293 cells - 0 hour (AID 1224869); note: nearly all actives have a fitted effect of over 50% in size
Procedure, shortened: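 Fluorescence intensity, read at 0, 8, 16, 24, 32 and 40 h of compound treatment, reflected dye binding to DNA of dead HEK293 cells; compounds (23 nL, DMSO) were added 5 h after plating cells with reagent.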

[18] = qHTS RealTime-Glo MT Cell Viability Assay in HepG2 cells - 40 hour (AID 1224870); note: nearly all actives have a fitted effect of over 50% in size
Procedure, shortened: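 HepG2 cells (600/well) mixed with RealTime-Glo MT reagent, settled 5 h at 37 C/5% CO2 before compound addition. Nonlytic NanoLuc luminescence from viable-cell prosubstrate reduction read repeatedly during 40 h treatment at 37 C.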

[19] = qHTS RealTime-Glo MT Cell Viability Assay in HEK293 cells - 32 hour (AID 1224868)
Procedure, shortened: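 Homogeneous bioluminescent viability format in HEK293 cells (600 cells/well). Following 5 h at 37 C/5% CO2, 23 nL compound was pintooled; the signal was measured repeatedly during 40 h incubation.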

[20] = qHTS assay to identify small molecule agonists of the estrogen related receptor signaling pathway with the pleiotropic PPARgamma coactivator (PGC) from Tox21 10K library (AID 1224842); note: nearly all actives have a fitted effect of over 15% in size
Procedure, shortened: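 PGC/ERR reporter cell line, 2,000 cells per well, incubated 6 h at 37 C before 23 nL compound in DMSO was added. After 18 h at 37 C, One-Glo luminescence read following 30 min at room temperature.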

Thyrotropin receptor (Homo sapiens), sequence (P16473 whole entry, looked up): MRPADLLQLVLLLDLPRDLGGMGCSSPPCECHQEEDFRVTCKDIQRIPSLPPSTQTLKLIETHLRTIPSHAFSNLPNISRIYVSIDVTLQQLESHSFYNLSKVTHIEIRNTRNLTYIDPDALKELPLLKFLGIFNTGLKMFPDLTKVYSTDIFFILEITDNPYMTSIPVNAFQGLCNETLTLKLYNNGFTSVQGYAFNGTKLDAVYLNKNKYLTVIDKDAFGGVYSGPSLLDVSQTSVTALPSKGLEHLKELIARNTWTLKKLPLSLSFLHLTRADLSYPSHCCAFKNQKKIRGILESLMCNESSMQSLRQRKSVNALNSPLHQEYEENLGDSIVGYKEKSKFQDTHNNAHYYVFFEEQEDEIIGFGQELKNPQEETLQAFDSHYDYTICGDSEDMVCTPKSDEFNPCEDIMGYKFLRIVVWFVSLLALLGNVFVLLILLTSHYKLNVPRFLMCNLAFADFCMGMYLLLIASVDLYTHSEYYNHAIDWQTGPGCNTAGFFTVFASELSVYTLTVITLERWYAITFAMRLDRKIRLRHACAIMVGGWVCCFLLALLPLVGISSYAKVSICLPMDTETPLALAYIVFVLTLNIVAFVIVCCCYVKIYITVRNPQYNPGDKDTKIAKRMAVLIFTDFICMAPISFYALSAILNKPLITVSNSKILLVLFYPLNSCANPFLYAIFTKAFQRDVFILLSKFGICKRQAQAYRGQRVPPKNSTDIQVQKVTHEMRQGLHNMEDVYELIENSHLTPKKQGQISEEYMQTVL
Luciferin 4-monooxygenase (Photinus pyralis), sequence (P08659 whole entry, looked up): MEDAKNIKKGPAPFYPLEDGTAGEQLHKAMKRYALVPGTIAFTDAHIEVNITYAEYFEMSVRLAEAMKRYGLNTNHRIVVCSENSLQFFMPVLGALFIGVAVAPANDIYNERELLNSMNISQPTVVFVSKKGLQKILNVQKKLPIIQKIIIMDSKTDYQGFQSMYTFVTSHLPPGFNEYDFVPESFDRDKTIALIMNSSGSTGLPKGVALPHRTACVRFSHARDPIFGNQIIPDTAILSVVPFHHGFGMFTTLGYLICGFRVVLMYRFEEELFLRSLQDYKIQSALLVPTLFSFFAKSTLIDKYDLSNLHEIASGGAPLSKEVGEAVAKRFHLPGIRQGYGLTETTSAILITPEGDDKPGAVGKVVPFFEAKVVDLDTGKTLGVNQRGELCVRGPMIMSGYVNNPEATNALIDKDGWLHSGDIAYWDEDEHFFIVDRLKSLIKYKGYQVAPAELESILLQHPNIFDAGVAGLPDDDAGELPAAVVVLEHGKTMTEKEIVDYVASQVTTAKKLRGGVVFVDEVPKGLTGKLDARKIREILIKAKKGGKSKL
Nuclear receptor subfamily 1 group I member 3 (Homo sapiens), sequence (Q14994 whole entry, looked up): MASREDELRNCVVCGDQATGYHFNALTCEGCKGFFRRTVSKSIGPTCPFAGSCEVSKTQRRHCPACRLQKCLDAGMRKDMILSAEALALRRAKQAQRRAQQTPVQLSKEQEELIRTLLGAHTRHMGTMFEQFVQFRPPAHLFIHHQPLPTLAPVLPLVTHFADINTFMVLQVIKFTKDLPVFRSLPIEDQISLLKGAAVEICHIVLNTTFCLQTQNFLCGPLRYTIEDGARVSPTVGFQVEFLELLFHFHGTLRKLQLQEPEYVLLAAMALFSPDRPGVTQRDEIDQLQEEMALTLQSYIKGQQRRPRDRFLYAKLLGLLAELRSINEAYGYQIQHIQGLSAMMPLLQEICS

Row | SMILES | Potency [1] | Potency [2] | Potency [3] | Potency [4] | Potency [5] | Potency [6] | Potency [7] | Potency [8] | Potency [9] | Potency [10] | Potency [11] | outcome [12] | Potency [13] | Potency [14] | activity change, positive = activation [15] | Potency [16] | Potency [17] | Potency [18] | Potency [19] | Potency [20]
1 | CCN(CC)CCOC(=O)C1(c2ccccc2)CCCC1 | inactive | inactive | inactive | inactive | inactive | inactive | inactive | inactive | inactive | inactive | inactive | inactive | inactive | inactive | 0.628% [at 42.5 µM] | inactive | inactive | inactive | – | –
2 | C=CC(=O)OCCOC(=O)CCC(=O)O | inactive | inactive | inactive | inactive | inactive | inactive | inactive | inactive | inactive | – | inactive | inactive | – | inactive | 67.1% (active) | inactive | inactive | inactive | inactive | –
3 | CCCCCCCC/C=C\CCCCCCCC(N)=O | inactive | inactive | inactive | inactive | inactive | inactive | inactive | inactive | inactive | inactive | inactive | – | – | inactive | -4.69% | inactive | inactive | inactive | – | inactive
4 | NCc1ccccc1 | inactive | inactive | inactive | inactive | inactive | inactive | inactive | inactive | inactive | inactive | inactive | inactive | inactive | inactive | – | inactive | inactive | inactive | inactive | –
5 | O=S1(=O)c2cccc3cccc(c23)N1CCCN1CCN(c2ccc(F)cc2)CC1 | inactive | inactive | inactive | inactive | inactive | 26.6 µM (active) | inactive | inactive | inactive | inactive | inactive | – | – | – | -30.2% [at 42.5 µM] | inactive | inactive | inactive | – | –
6 | CCCCCCCCC(CO)CCCCCC (configuration not stated) | inactive | inactive | inactive | inactive | inactive | inactive | inactive | inactive | inactive | inactive | inactive | – | – | inactive | 4.04% | inactive | inactive | inactive | inactive | inactive
7 | CCCCOC(=O)/C=C\C(=O)OCCCC | inactive | inactive | inactive | inactive | inactive | inactive | inactive | inactive | inactive | – | inactive | inactive | inactive | inactive | -7.95% | inactive | inactive | inactive | – | –
8 | CC(=O)/C(C)=C/C1C(C)=CCCC1(C)C (configuration not stated) | inactive | inactive | inactive | inactive | inactive | inactive | inactive | inactive | inactive | inactive | – | inactive | inactive | inactive | 5.66% | inactive | inactive | inactive | – | –
9 | COc1ccc(C(C)=O)cc1 | inactive | inactive | inactive | inactive | inactive | inactive | inactive | – | – | inactive | inactive | – | – | – | – | inactive | inactive | inactive | inactive | –
10 | c1ccc(CNCc2ccccc2)cc1 | inactive | inactive | inactive | inactive | inactive | inactive | inactive | – | inactive | inactive | – | inactive | inactive | – | – | inactive | inactive | inactive | inactive | –
11 | CNS(=O)(=O)Cc1ccc2[nH]cc(CCN(C)C)c2c1 | inactive | inactive | inactive | inactive | inactive | inactive | inactive | – | – | inactive | inactive | inactive | inactive | – | – | inactive | inactive | inactive | inactive | –
12 | Cc1ccc2c(ccc3ccccc32)c1 | inactive | 31.8 µM (active) | inactive | inactive | inactive | – | inactive | – | inactive | inactive | – | inactive | – | – | – | inactive | inactive | inactive | – | –
13 | C=C(C)C(=O)OC(C)C | inactive | inactive | inactive | inactive | inactive | inactive | – | – | inactive | inactive | inactive | – | – | – | – | inactive | inactive | inactive | inactive | –
14 | O=C(O)C1CCC(C(=O)O)CC1 (configuration not stated) | inactive | inactive | inactive | inactive | – | inactive | inactive | inactive | inactive | inactive | inactive | – | inactive | inactive | – | inactive | inactive | inactive | inactive | inactive
15 | O=c1c2ccccc2nnn1CCl | inactive | inactive | inactive | inactive | inactive | – | inactive | – | inactive | inactive | inactive | inactive | inactive | – | – | inactive | inactive | inactive | inactive | –
16 | O=C1CCCCCO1 | inactive | inactive | inactive | inactive | inactive | inactive | – | – | inactive | – | – | inactive | inactive | – | – | inactive | inactive | inactive | inactive | –
17 | CN1CCC[C@@H]1c1cccnc1 | inactive | inactive | inactive | inactive | inactive | – | inactive | – | – | inactive | – | – | inactive | – | – | inactive | inactive | inactive | inactive | –
